Source: PubChem (several laboratories)
Only some compounds are listed: those with a hit (about 4% of all), similar ones and a draw of the others.
RecA splice inh – Mtb RecA intein splicing inhibitors, primary screen, biochemical, fluorescence, HTS. cell-free RecA intein splicing. inhibition, % (concentration not given with the values). 290,000 compounds, 0.75% hits. AID 2221, 2009; in the data active means inhibition above about 30%;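 further: 0% = vehicle wells and 100% = reference inhibitor control wells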
Mtb FBA inh – Mtb FBA enzyme inhibitors, primary screen, biochemical, fluorescence, strain H37Rv; Fructose-bisphosphate aldolase (Mycobacterium tuberculosis (strain ATCC 25618 / H37Rv)), …; purified M. tuberculosis FBA, fluorescence read-out; inhibition, % at 1 µM; 360,000 compounds, 2.3% hits; in the data active means inhibition above about 27%;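 further: 0% = vehicle and 100% = reference inhibitor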
UGM FP inh – M. tuberculosis UGM enzyme inhibitors, primary screen, biochemical, fluorescence polarization, single point. 320,000 compounds, 0.06% hits. UDP-galactopyranose mutase (Mycobacterium tuberculosis (strain ATCC 25618 / H37Rv)), …. inhibition, % at 10 µM. purified UGM, fluorescence polarization probe displacement; in the data active means inhibition above about 10%, passing the limit was not always enough
Target sequence (P9WIQ1 whole entry, looked up): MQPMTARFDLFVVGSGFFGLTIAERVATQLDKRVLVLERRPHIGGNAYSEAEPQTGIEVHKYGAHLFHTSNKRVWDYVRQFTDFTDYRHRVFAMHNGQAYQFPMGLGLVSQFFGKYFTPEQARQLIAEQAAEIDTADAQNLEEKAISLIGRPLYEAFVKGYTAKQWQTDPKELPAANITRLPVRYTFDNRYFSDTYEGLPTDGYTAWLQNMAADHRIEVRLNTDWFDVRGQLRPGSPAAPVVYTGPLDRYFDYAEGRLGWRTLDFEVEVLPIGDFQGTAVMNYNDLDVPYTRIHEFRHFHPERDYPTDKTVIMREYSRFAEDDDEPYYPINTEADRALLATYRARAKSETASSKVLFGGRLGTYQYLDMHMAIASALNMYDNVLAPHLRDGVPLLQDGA
Rv3671c inh – Rv3671c serine protease inhibitors, primary screen, biochemical, fluorescence polarization, M. tuberculosis H37Rv | 320,000 compounds, 0.048% hits | inhibition, % at 5.96 µM; in the data active means inhibition above about 38%;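 further: extracellular domain of Rv3671c used as enzyme; 0% = enzyme with DMSO and 100% = no enzyme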
GDH-TPI counter – GDH-TPI coupling enzyme inhibitors, primary screen, artefact control for M. tuberculosis FBA inhibitor project, biochemical, absorbance, full deck | GDH-TPI coupled enzyme counterscreen, NADH absorbance | inhibition, % at 4.8 µM | 360,000 compounds, 1.2% hits; in the data active means inhibition above about 30%;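 further: 0% = DMSO wells and 100% = wells lacking the enzyme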
Mtb betalactam – beta-lactam sensitization of Mtb H37Rv, H37Rv; M. tuberculosis H37Rv growth with meropenem, percent inhibition; inhibition, % at 25 µM; 330,000 compounds, 0.27% hits; AID 434955, 2010; call rule not given here;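 further: growth measured after seven days incubation then overnight dye step; 0% = bacteria only wells and 100% = bacteria with antibiotic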
The depositor's hits bear a star; . = no result given; + = active, no number.

SMILES	RecA splice inh	Mtb FBA inh	UGM FP inh	Rv3671c inh	GDH-TPI counter	Mtb betalactam
CN1C(=S)SC(/[N+]([O-])=C/c2c(F)cccc2Cl)C1(C)C (stereo not drawn)	-1	-1	-1	7	-4	-3
CCOC(=O)COc1ccc2cc(C(=O)OCC)c(=O)oc2c1	.	184*	0	0	38*	77
N#CCSc1ccc2nc(-c3ccccc3)cn2n1	-2	134*	-1	0	22	2
COc1ccc(C=NOCC(=O)OCC(=O)Nc2ccc(OC)cc2)cc1	.	-3	-1	-6	-8	6
O=C(N/N=C/C=C/c1ccccc1)c1ccc(Br)cc1	-2	0	2	0	27	99
O=C(c1ccccc1)N1CCN(c2n[nH]c(=O)[nH]c2=O)CC1	1	3	2	-3	-2	-1
c1ccc2oc(-c3ccc4c(c3)CNCc3cnnn3-4)cc2c1	.	+	.	.	.	.
CCOc1cc(C(=O)NC(=S)Nc2cccnc2)cc(OCC)c1OCC	-1	2	-2	-3	12	8
COc1cc2ccc(=O)oc2c(O[C@@H]2O[C@H](CO)[C@@H](O)[C@H](O)[C@H]2O)c1O	-2	185*	0	2	1	2
O=c1ccc2cc(O)c(O)cc2o1	-155	115*	6	5	9	0
CC1C[N+](=C2C=C(N3CCOCC3)CC(C)(C)C2)CC(C)O1 (stereo not drawn)	1	5	-2	-2	61*	-5
COc1ccc(S(=O)(=O)CC2(O)CCN(C(=O)CC(C)C)CC2)cc1	-2	2	-2	12	-5	1
C=CC(=O)N1C/C(=C/c2ccccc2)C(=O)/C(=C\c2ccccc2)C1	.	1	.	.	32*	.
CCOC(=O)c1nn(C)c(C)c1Cl	-7	-1	-3	3	-6	-7
O=C(O)CCN1C(=O)C2C3C=CC(C3)C2C1=O (stereo not drawn)	-1	4	4	-4	6	-11
CCOC(=O)c1sc2nc(CC(=O)OC)nc(NCC(=O)OC)c2c1C	-5	126*	1	-9	14	6
Cc1ccc(C(C[N+](=O)[O-])c2c(-c3ccccc3O)[nH][nH]c2=O)cc1 (stereo not drawn)	53*	2	2	-30	2	98
COCc1cc(C)n(CC(=O)N/N=C/c2ccc(-c3ccc(Cl)c(C(=O)O)c3)o2)c(=O)c1C#N	-2	5	-3	-2	69*	3
COc1ccc([N+](=O)[O-])cc1-c1[nH]c(-c2ccc(C(=O)O)cc2)nc1-c1ccccc1	2	3	2	-4	37*	18
CN(C)c1ccc(/C=N\NC(=O)c2csnn2)cc1	0	-4	-1	3	42*	63
CCn1cc(/C=C(\NC(=O)c2ccc(OC)cc2)C(=O)N2CCOCC2)c2ccccc21	-5	3	4	1	38*	-2
O=[N+]([O-])c1ccc(Cl)c(-c2ccc(/C=N/c3c(-c4ccco4)nc4ccccn34)o2)c1	1	-2	-1	6	8	9
Cc1ccc(S(=O)(=O)N2CCN(C(=O)c3nn(C(C)C)c(=O)c4ccccc34)CC2)cc1C	-7	0	3	1	2	-12
Cc1ccc(/C=N/NC(=O)c2ccncc2)o1	-1	-4	-1	-2	38*	98
COCCCNC(=O)Cc1c(C)c2c(cc(C)c3c(C)c(C)oc32)oc1=O	0	8	.	.	9	.
SMILES	RecA splice inh	Mtb FBA inh	UGM FP inh	Rv3671c inh	GDH-TPI counter	Mtb betalactam
CCOC(=O)N1CCN(C(=O)c2cccn3c(=O)c4cc(Br)ccc4nc23)CC1	.	16	-2	-2	7	-4
Cc1ccc(S(=O)(=O)c2c(N)n(NC(=O)C3CC3)c3nc4ccccc4nc23)cc1	-45	181*	1	2	23	2
Nc1nc(N2CCN(C(=O)c3ccco3)CC2)nc2ccc(Br)cc12	3	11	1	-8	4	33
CCc1nc(NCCN2CCOCC2)c2oc3ccccc3c2n1	1	2	-1	-3	-6	-12
Cc1ccc(-c2nc(NC(=O)CSc3nnc(C)s3)ns2)cc1	0	1	2	10	7	-1
O=C(CN1CCN(C(=O)C2CCCO2)CC1)Nc1ccc(Br)cc1 (stereo not drawn)	2	0	-1	5	0	-24
CCCCCCNC(=O)C(C#N)c1nc2ccccc2nc1N1CCOCC1 (stereo not drawn)	-22	2	14*	1	4	2
CCOc1ccc(-n2ccc(=O)c(C(=O)Nc3ccc(S(=O)(=O)Nc4nccs4)cc3)n2)cc1	3	2	3	-13	33*	0
CN(C)/C=N/c1ncc(C(=O)c2ccccc2)s1	0	1	-6	7	32*	4
Cc1cccc(C2=NN(c3ccc(Br)cc3)[C@@H](C(=O)N3CCOC3=O)[C@@H]2c2ccc(F)cc2)c1	-48	42*	-2	-2	11	22
Cc1cc(=O)oc2c(C)c(OC(C)C(=O)NCCCn3ccnc3)ccc12 (stereo not drawn)	1	16	-1	9	7	9
CC/C(=N/NC(=O)c1ccccc1O)c1c(C)[nH]n(-c2ccccc2)c1=O	27	0	1	-1	31*	22
CCNC(=O)Nc1ccc2c(c1)c(=O)n(C)n2Cc1ccc(Cl)cc1	.	+	.	.	11	.
O=C(CSc1nnnn1-c1cccnc1)Nc1cccc(Cl)c1	2	-1	5	-7	-5	-4
COc1ccc(N(C(=O)COc2cccc(C)c2)S(=O)(=O)c2ccc(C)cc2)cc1	52*	2	2	1	-8	5
CC(=O)Nc1ccc(N2C(=O)c3cccc(NC(C)=O)c3C2=O)cc1	.	-2	-1	-5	1	4
O=C1CSC(c2ccccc2)N1CC(O)c1ccc([N+](=O)[O-])cc1 (stereo not drawn)	-1	-1	-5	0	0	-3
CCCCn1c(=O)nc2n(-c3ccc(C)cc3)c3ccccc3cc-2c1=O	-20	11	0	0	-12	4
CNc1ccc(-c2cccc(CO)c2)cn1	.	171*	.	.	7	.
Cc1cc(/C=C(\C#N)C(=O)O)c(C)n1CC(C)C	.	2	0	4	35*	-4
CC(C)(O)C1C2OC(=O)C1C1(O)CC3OC34C(=O)OC2C14C (stereo not drawn)	.	0	.	.	-2	.
